Laboratory results as given in PubChem BioAssay (NCATS).
Where “and” joins values, the source holds several entries; their conditions need not be identical. Identical values can stand only once. Records with an inconclusive call do not appear. Entries that show only a call come without a potency. Calls of active or inactive are those of the source. Unless noted, the call rests on the fitted dose curve; in most records, active means well fitted curve in the direction sought with a large enough effect; inconclusive means small, poorly fitted or top-dose-only effect, or another doubt; inactive means no such curve, though single readings can be large; an effect the other way counts as inactive or inconclusive.

How the values were obtained:
[1] = Cell Viability - Hek293 (AID 427;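 active means compounds whose dose-response curve shows a full or clear partial loss of cell viability, called from curve shape rather than a numeric limit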;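 further: potency means the concentration at half of the fitted maximal effect; cells exposed to compound for 40 hours at 37 °C before reading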); conditions: qHTS
In short: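 AC50 values derive from Hill-modelled concentration-response of ATP-based luminescence, normalized between DMSO-only and 100 uM tamoxifen controls. Cells were exposed in complete culture medium for 40 hr at 37 °C before detection.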

[2] = Cell Viability - MRC5 (AID 434; calls by dose curve;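 further: potency means the concentration at half of the fitted maximal effect; potency reflects cytotoxicity seen as loss of intracellular ATP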); conditions: MRC5 lung fibroblast viability, qHTS
In short: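 MRC5 normal human lung fibroblasts, 1500 cells/well, exposed to compound for 40 hr at 37 C. Cellular ATP was read by CellTiter-Glo luminescence; data normalized to DMSO and 100 uM tamoxifen, with AC50 from Hill fits.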

[3] = Cellular Toxicity (caspase-3) HepG2 (AID 654); conditions: HepG2 caspase-3 activation, luminescence, 0% = DMSO only, 100% = tamoxifen; series mostly up to 92.2 µM;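 further: cells exposed to compound for 16 hours before reading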
In short: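 HepG2 cells (1500/well) were treated 16 h at 37 °C in complete medium, then caspase 3/7 activity was read by Caspase-Glo luminescence. Data were normalized to DMSO and 100 uM tamoxifen; AC50 came from Hill-equation fits of qHTS concentration-response.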

[4] = MultiTox-Fluor Cytotoxicity Assay - LYMP1-001 - Live Cells (AID 947); conditions: LYMP1-001 lymphoblastoid cells, live-cell protease fluorescence viability; series mostly up to 92.2 µM
[5] = MultiTox-Fluor Cytotoxicity Assay - LYMP1-002 - Dead Cells (AID 960); conditions: LYMP1-002 lymphoblastoid cells, dead-cell protease fluorescence; series mostly up to 46.1 µM;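 further: cells exposed to compound for 16 h at 37 °C; nearly all actives have a fitted effect of over 60% in size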
In short: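 Human lymphoblastoid LYMP1-002 cells, 2500/well, treated 16 h at 37 C; dead-cell protease cleavage of bis-AAF-R110 read by fluorescence (485/520); normalized to DMSO and 15 uM tetraoctylammonium bromide; AC50 from Hill fit.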

[6] = Cell Viability - LYMP2-004 (AID 966); conditions: LYMP2-004 lymphoblastoid cell viability, qHTS; series mostly up to 92.2 µM; further: nearly all actives have a fitted effect of over 65% in size; further: potency means the concentration at half of the fitted maximal effect
In short: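 Lymphoblastoid LYMP2-004 cells, 2500 per well, were preincubated for 5 hr and then treated with compound for 24 h at 37 C in complete medium. Viability was read as cellular ATP by CellTiter-Glo luminescence, and AC50 values were taken from Hill fits to concentration-response data.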

[7] = Cell Viability - LYMP2-005 (AID 967); conditions: LYMP2-005 lymphoblastoid cell viability; series mostly up to 92.2 µM; further: potency means the concentration at half of the fitted maximal effect
In short: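 Acute cytotoxicity is scored as a concentration-dependent drop in intracellular ATP in human lymphoblastoid LYMP2-005 cells after 24 h compound treatment. ATP is quantified by luciferase luminescence, and AC50 is derived by Hill-equation modelling.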

[8] = Cell Viability - LYMP2-025 (AID 976); conditions: LYMP2-025 lymphoblastoid cell viability; series mostly up to 92.2 µM
In short: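 Human lymphoblastoid LYMP2-025 cells, 2500/well, exposed 24 h at 37 C in complete medium in 1536-well qHTS. Viability as cellular ATP by CellTiter-Glo luminescence; AC50 from Hill fits of concentration-response data.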

[9] = Cell Viability - LYMP1-002 - Assay at 24 hr (AID 993); conditions: LYMP1-002 lymphoblastoid cells viability; series mostly up to 92.2 µM; further: potency means the concentration at half of the fitted maximal effect
In short: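 Human lymphoblastoid LYMP1-002 cells (2500/well) treated 24 h at 37 °C; viability as intracellular ATP by CellTiter-Glo luminescence. Tetraoctylammonium bromide as positive control; AC50 from Hill-equation fits of qHTS concentration-response.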

[10] = biological target: Peroxisome proliferator-activated receptor gamma (Homo sapiens) (UniProt P37231); assay: qHTS assay for small molecule agonists of peroxisome proliferator-activated receptor gamma signaling (AID 588536; active means well fitted curve in the direction sought with a large enough effect in the signal ratio, with a control signal flat, not every such curve was filed as active; the % refers to the signal ratio); conditions: HEK293 PPARg-UAS-bla, beta-lactamase ratio, 16 h, percent of rosiglitazone response, DMSO as zero; series mostly up to 76.7 µM
Peroxisome proliferator-activated receptor gamma (Homo sapiens), sequence (P37231 whole entry, looked up): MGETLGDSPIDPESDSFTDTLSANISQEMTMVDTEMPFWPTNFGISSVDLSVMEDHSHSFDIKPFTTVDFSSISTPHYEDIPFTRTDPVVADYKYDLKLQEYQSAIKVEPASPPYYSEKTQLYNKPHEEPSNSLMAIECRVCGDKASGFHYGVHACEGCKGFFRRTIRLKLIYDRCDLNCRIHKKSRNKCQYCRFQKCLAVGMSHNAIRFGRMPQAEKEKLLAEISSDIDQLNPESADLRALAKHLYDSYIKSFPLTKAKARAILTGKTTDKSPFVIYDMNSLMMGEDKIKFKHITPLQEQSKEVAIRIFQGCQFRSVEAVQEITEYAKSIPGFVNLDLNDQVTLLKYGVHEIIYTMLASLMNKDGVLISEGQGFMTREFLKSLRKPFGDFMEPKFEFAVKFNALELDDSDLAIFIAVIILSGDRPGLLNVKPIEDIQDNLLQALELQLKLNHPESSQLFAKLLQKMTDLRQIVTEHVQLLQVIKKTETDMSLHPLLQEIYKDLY
In short: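 HEK293 UAS-bla reporter line, 1% charcoal/dextran FBS; titration, 16 h, 37 C; CCF4 loading 2 h RT; fluorescence 460/530 nm. Normalized to rosiglitazone 2 uM = 100%, DMSO = 0%.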

[11] = qHTS assay for small molecule agonists of retinoid X receptor alpha signaling (AID 588544); conditions: HEK293T RXRa-UAS-bla, beta-lactamase reporter, 18 h; 530 nm emission
[12] = biological target: Thyroid hormone receptor beta (Homo sapiens) (UniProt P10828); assay: qHTS assay for small molecule agonists of thyroid hormone receptor beta signaling (AID 588545; calls by dose curve); conditions: TR-UAS-bla GripTite HEK 293, beta-lactamase ratio, agonist mode, 18 h; series mostly up to 76.7 µM
Thyroid hormone receptor beta (Homo sapiens), sequence (P10828 whole entry, looked up): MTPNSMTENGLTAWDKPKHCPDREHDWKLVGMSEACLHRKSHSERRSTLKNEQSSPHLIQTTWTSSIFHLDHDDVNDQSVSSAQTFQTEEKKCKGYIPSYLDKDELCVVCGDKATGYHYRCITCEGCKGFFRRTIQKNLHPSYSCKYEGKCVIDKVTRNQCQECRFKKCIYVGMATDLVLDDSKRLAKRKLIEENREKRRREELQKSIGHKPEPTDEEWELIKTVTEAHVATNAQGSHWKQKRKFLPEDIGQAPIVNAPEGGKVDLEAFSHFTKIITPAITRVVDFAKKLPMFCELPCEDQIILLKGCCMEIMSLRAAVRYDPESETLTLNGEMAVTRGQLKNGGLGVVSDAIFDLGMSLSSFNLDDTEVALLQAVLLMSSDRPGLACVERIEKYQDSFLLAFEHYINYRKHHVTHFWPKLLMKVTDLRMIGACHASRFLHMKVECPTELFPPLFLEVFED
In short: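 TR-UAS-bla GripTite HEK 293 cells (2500/well, medium with 2% charcoal/dextran FBS) were treated in agonist mode for 18 h at 37 C, titrated. Beta-lactamase was read by CCF4 ratio after 2 h; normalized to 10 nM T3 (100%) and DMSO, Hill-fitted for EC50 and efficacy.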

[13] = qHTS assay for small molecule antagonists of retinoid X receptor alpha signaling (AID 588546); conditions: HEK293T RXRa-UAS-bla, beta-lactamase ratio, antagonist mode; measured here: W530 green channel, cytotoxicity proxy;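 further: cells stimulated with 9-cis-retinoic acid as agonist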
In short: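 Beta-lactamase reporter inhibition, read as CCF4 fluorescence ratio (ex 405, em 460/530 nm) after 2 h at RT. HEK293T UAS-bla cells, 2500/well, were stimulated with 9-cis-RA at 500 or 100 nM final alongside test compound for 18 h at 37 C.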

[14] = biological target: Thyroid hormone receptor beta (Homo sapiens) (UniProt P10828); assay: qHTS assay for small molecule antagonists of thyroid hormone receptor beta signaling (AID 588547; active means well fitted inhibition curve with a large enough effect in the signal ratio, with a control signal flat, not every such curve was filed as active; the % refers to the signal ratio;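 further: cells stimulated with 0.4 nM T3 agonist during compound exposure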); conditions: TR-UAS-bla HEK293, beta-lactamase ratio, antagonist mode, 18 h
In short: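 TR-UAS-bla GripTite HEK293 cells in 2% charcoal/dextran FBS medium; compounds 0.59 nM to 92 uM with T3 at 0.4nM final, 18 h at 37 C. Beta-lactamase read by CCF4 fluorescence (460/530 nm); Hill fits gave IC50 and efficacy.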

[15] = biological target: Tumor necrosis factor (Homo sapiens) (UniProt P01375); assay: qHTS assay to identify small molecules that stimulate Tumor Necrosis Factor-alpha (TNF-alpha) secretion (AID 651757; active means well fitted curve in the direction sought with a large enough effect in the signal ratio; the % refers to the signal ratio); conditions: Human cells, HTRF 665/615 ratio; series mostly up to 92.2 µM
Tumor necrosis factor (Homo sapiens), sequence (P01375 whole entry, looked up): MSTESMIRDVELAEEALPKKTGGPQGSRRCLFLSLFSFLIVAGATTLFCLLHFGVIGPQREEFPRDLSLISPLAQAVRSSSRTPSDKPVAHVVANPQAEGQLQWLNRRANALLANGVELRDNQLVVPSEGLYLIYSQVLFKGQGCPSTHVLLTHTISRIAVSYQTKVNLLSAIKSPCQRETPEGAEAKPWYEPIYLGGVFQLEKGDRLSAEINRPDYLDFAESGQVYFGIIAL
In short: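 THP-1 cells (3000/well) exposed to compounds 17 hrs at 37 C. Secreted TNF-alpha detected by HTRF with cryptate- and XL665-labeled anti-TNF-alpha antibodies after 3 hr at room temperature.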

[16] = biological target: Mitogen-activated protein kinase 10 (Mus musculus) (UniProt Q61831); assay: JNK3 AlphaScreen Assay (AID 530; active means well fitted curve in either direction with a large enough effect, not every such curve was filed as active;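 further: kinase came from lysate of stimulated human HepG2 cells; signal reports phosphorylation of biotinylated GST-cJun 1-79 at Ser73 with 10 µM ATP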); conditions: JNK3 lysate, c-Jun phosphorylation; series mostly up to 57.1 µM
In short: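 Pre-activated (IL-1β/TNFα) JNK3 in HepG2 lysates phosphorylates biotin-GST-cJun(1-79), 10 uM ATP; anti-phospho-cJun(Ser73) AlphaScreen read at room temperature, pH 7.6 Tris buffer. Compounds pre-incubated 15 min as titrations.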

[17] = Cell Viability - LYMP2-016 (AID 984); conditions: LYMP2-016 lymphoblastoid cell viability, qHTS; series mostly up to 92.2 µM; further: nearly all actives have a fitted effect of over 55% in size; further: potency means the concentration at half of the fitted maximal effect
In short: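 Cells were seeded at 2500 per well and rested 5 hr before a 24 hr compound exposure at 37 C. Viability was then gauged as cellular ATP by luciferase luminescence, with AC50 values fitted to the Hill equation.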

[18] = Cell Viability - LYMP2-018 (AID 985); conditions: LYMP2-018 lymphoblastoid cells, viability (qHTS); series mostly up to 92.2 µM; further: nearly all actives have a fitted effect of over 50% in size; further: potency means the concentration at half of the fitted maximal effect
In short: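 Human lymphoblastoid LYMP2-018 cells, 2500/well, settled 5 hr at 37 C then exposed to compound 24 hr at 37 C; intracellular ATP measured by CellTiter-Glo luminescence. AC50 from Hill-equation concentration-response fits.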

[19] = Cell Viability - LYMP2-022 (AID 987); conditions: LYMP2-022 lymphoblastoid cell viability; series mostly up to 92.2 µM; further: nearly all actives have a fitted effect of over 55% in size; further: potency means the concentration at half of the fitted maximal effect
In short: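 LYMP2-022 lymphoblastoid cells (2500/well, complete medium) were treated with compounds for 24 hours at 37 C; intracellular ATP was then read by CellTiter-Glo luminescence after 30 min at room temperature. AC50 values were derived from Hill-equation fits.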

[20] = Cell Viability - LYMP2-024 (AID 988); conditions: LYMP2-024 lymphoblastoid cell viability; series mostly up to 92.2 µM; further: nearly all actives have a fitted effect of over 60% in size; further: potency means the concentration at half of the fitted maximal effect
In short: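 Human lymphoblastoid LYMP2-024 cells (2500/well) rested 5 hr, then treated with compound for 24 hr at 37 C in complete medium. Viability was measured as intracellular ATP by CellTiter-Glo luminescence. AC50 values came from Hill-equation fits.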

SMILES | Potency [1] | Potency [2] | outcome [3] | outcome [4] | Potency [5] | Potency [6] | Potency [7] | Potency [8] | Potency [9] | outcome [10] | max response [11] | Potency [12] | max response [13] | activity change % (negative = inhibition) [14] | outcome [15] | Potency [16] | Potency [17] | Potency [18] | Potency [19] | Potency [20]
C=C(Cl)CSC(=S)N(CC)CC | > 92 µM (inactive) | > 92 µM (inactive) | inactive | inactive | inactive | inactive | inactive | inactive | inactive | inactive | -16.2% | inactive | -2.71% | 0.68% (inactive) | inactive | – | – | – | – | –
COC(=O)Nc1nc2ccccc2[nH]1 | > 92 µM (inactive) | – | inactive | inactive | – | – | inactive | inactive | inactive | inactive | – | inactive | 1.76% | -22.5% (inactive) and -22.8% (inactive) | inactive | inactive | inactive | inactive | inactive | inactive
N#CC(Cl)(Cl)Cl | > 92 µM (inactive) | > 92 µM (inactive) | inactive | inactive | – | inactive | inactive | inactive | inactive | inactive | -10.8% | inactive | -17.2% | – | inactive | inactive | inactive | inactive | inactive | inactive
c1ccc(NNc2ccccc2)cc1 | > 92 µM (inactive) | > 92 µM (inactive) | inactive | inactive | inactive | – | inactive | inactive | inactive | – | -6.25% and -9.7% | inactive | -8.78% and -5.97% | 8.59% (inactive) | inactive | inactive | inactive | inactive | inactive | inactive
Nc1ccc([N+](=O)[O-])cc1N | > 92 µM (inactive) | > 92 µM (inactive) | inactive | inactive | inactive | inactive | inactive | inactive | inactive | inactive | -12.1% | inactive | 7.14% and -1.85% | 8.39% (inactive) and -11.3% (inactive) | – | inactive | inactive | inactive | inactive | inactive
CN(C)C(=O)Nc1ccc(Cl)cc1 | > 92 µM (inactive) | > 92 µM (inactive) | inactive | inactive | inactive | inactive | inactive | – | inactive | inactive | -9.88% and -12.4% | inactive | -7.13% and -6.88% | -0.766% (inactive) | inactive | inactive | inactive | inactive | inactive | inactive
O=[N+]([O-])c1cc(Cl)c(Cl)c(Cl)c1 | > 92 µM (inactive) | > 92 µM (inactive) | inactive | inactive | inactive | inactive | inactive | inactive | inactive | inactive | 9.3% | inactive | -6.59% | 3.05% (inactive) | inactive | inactive | inactive | inactive | inactive | inactive
O=[N+]([O-])c1ccccc1O | > 92 µM (inactive) | > 92 µM (inactive) | inactive | inactive | inactive | inactive | inactive | inactive | inactive | inactive | -4.21% | inactive | -5.99% | -16.2% (inactive) | inactive | inactive | inactive | inactive | inactive | inactive
COC(C)(C)C | > 92 µM (inactive) | > 92 µM (inactive) | – | inactive | inactive | inactive | inactive | inactive | inactive | – | 9.16% | inactive | -12.9% | -17.3% (inactive) | inactive | inactive | inactive | inactive | inactive | inactive
O=Cc1ccc(Cl)cc1Cl | > 92 µM (inactive) | > 92 µM (inactive) | inactive | inactive | inactive | inactive | – | inactive | inactive | inactive | -11.7% | inactive | -13.3% | 0.009% (inactive) | inactive | inactive | inactive | inactive | inactive | inactive
Oc1cccc(Cl)c1 | > 92 µM (inactive) | > 92 µM (inactive) | inactive | inactive | inactive | inactive | inactive | inactive | – | inactive | -0.644% | inactive | -0.103% | 0.91% (inactive) | inactive | inactive | inactive | inactive | inactive | inactive
O=C(O)C(Br)CBr (configuration not stated) | > 92 µM (inactive) | > 92 µM (inactive) | inactive | inactive | inactive | – | inactive | inactive | inactive | – | 10.3% | inactive | – | 10.8% (inactive) | inactive | inactive | inactive | inactive | inactive | –
CN1CSC(=S)N(C)C1 | – | > 92 µM (inactive) | inactive | – | inactive | 31.6 µM (active) | 31.6 µM (active) | – | 39.8 µM (active) | inactive | – | inactive | 5.73% | 21.7% (inactive) and -19% (inactive) | inactive | – | 39.8 µM (active) | 12.6 µM (active) | 10 µM (active) | 12.6 µM (active)
